# Coupling enz: coupling enzyme interference in Giardia aldolase counter-screen; AID 2472; coupling enzyme system counterscreen, AmpLite Red fluorescence; activity change, negative = inhibition, % at 58.2 µM, hits read low; 0.67% of 290,000 active; in the data active = activity change below about -30%
#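 Counterscreen lacking aldolase: glyceraldehyde-3-phosphate coupling-enzyme reagent preincubated 10 min at RT with compound (at 57.5 uM final), then substrate/coupling system with AmpLite Red added; fluorescence read at 525/598 nm after 20 min RT.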
# TrxR1 substrate: rat thioredoxin reductase 1 substrate activity. 0.01% of 390,000 active. AID 588456. purified TrxR1 substrate turnover, NADPH consumption readout. Potency, µM (doses to about 114 µM), for inactives: at the top dose activity change, negative = substrate turnover. O89049; also: potency is read from the fitted curve at half-maximal effect; nearly all actives have a fitted effect of over 50% in size
# Target sequence (O89049 whole entry, looked up): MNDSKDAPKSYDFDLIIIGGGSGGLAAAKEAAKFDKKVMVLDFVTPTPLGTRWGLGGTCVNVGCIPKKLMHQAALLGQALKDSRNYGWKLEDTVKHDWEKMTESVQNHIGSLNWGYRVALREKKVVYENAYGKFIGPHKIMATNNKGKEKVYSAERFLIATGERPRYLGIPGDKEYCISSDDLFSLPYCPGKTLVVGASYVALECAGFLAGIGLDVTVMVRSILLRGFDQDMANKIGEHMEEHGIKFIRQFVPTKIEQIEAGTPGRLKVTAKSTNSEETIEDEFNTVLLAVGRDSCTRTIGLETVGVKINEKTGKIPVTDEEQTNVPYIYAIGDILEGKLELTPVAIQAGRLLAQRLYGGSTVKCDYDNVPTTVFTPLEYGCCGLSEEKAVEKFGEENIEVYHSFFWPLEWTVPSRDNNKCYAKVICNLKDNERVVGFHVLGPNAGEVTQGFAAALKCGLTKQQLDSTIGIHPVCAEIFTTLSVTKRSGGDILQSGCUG
#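 Rat TrxR1, dispensed at 90 nM, was prereduced with 400 uM NADPH (final) for 5 min at ~22 deg C, then incubated with compound 15 min before 400 uM selenite. A first-read NADPH fluorescence drop versus no-compound background flagged substrates.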
# USP1 inh: inhibitors of human USP1/UAF1 deubiquitinase. O94782. recombinant USP1/UAF1, Ub-Rhodamine cleavage fluorescence. Potency, µM (highest dose often 57.1 µM), inactives show at the highest dose activity change, negative = inhibition, most hits filed as inhibitors. 0.23% of 390,000 active. AID 743255; also: potency is read from the fitted curve at half-maximal effect; nearly all actives have a fitted effect of over 60% in size
#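 High-throughput fluorogenic screen: 1nM USP1/UAF1 complex, Ub-Rho substrate 150nM final, 50mM HEPES pH 7.8 with 0.5mM EDTA, 0.1 mg/ml BSA, 1mM TCEP and 0.01% Tween-20.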
# rTrxR1 inhibitor: blocks rat thioredoxin reductase 1 | AID 588453 | Potency, µM (top dose mostly 114 µM), without a hit: at the top dose activity change, negative = inhibition, actives largely listed as inhibitors | 1% of 390,000 active | recombinant rTrxR1, NADPH fluorescence consumption, selenite substrate; also: potency is read from the fitted curve at half-maximal effect; nearly all actives have a fitted effect of over 65% in size
#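 Rat TrxR1 (90 nM in the dispensed reagent) was pre-reduced with 400 uM NADPH for 5 min at room temperature, then incubated with compound for 15 min. After 400 uM selenite was added, NADPH fluorescence (Ex 340/Em 450 nm) was followed for 8 min.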
# GALK inhibitor: blocks human galactokinase activity | P51570 | Purified GALK, Kinase-Glo residual ATP luminescence | Potency, µM (highest dose often 57.5 µM), without a hit: top-dose activity change, negative = inhibition, actives largely listed as inhibitors | 0.007% of 270,000 active | AID 1868; also: potency is read from the fitted curve at half-maximal effect
#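 The enzyme phosphorylates galactose (100 uM) using ATP (35 uM); inhibition is detected as higher residual ATP, quantified by bioluminescence after 1 h reaction at room temperature, pH 8.0.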
# An asterisk follows results filed as active; i = inactive; ? = inconclusive; . = no result given; [ ] = another dose, or the depositor's remark. Sampled rows, rich in hits. Any-hit rate of the full collection: about 1.5%. Unless noted, calls follow the shape of the dose curve; as a rule, active = well fitted curve in the direction sought with a large enough effect; inconclusive = small, poorly fitted or top-dose-only effect, or another doubt; inactive = no such curve, though single readings can be large; an effect the other way counts as inactive or inconclusive. % is scaled to controls: 0 for no effect and ±100 for the full control effect.
SMILES,Coupling enz,TrxR1 substrate,USP1 inh,rTrxR1 inhibitor,GALK inhibitor
ONCc1ccccc1,-7.4,.,.,.,.
O=S(=O)(c1ccc(Cl)nc1)N1CCCc2ccccc21,-33.3*,-4.0%,-21.6%,-3.6%,-1.4%
O=C(CCC(=O)c1cccs1)OCC(=O)c1ccc(F)cc1,.,-3.7%,-17.3%,10.3%,.
CN(C)c1ccc(/C=C/c2nc3ccccc3s2)cc1Cl,.,-11.3%,.,-1.5%,.
O=C(Nc1cccc2cccnc12)OCc1ccccc1,.,7.9%[0.457 µM],.,?,.
CC(C)(C)C(=O)CSc1n[nH]c(-c2ccccc2)n1,.,-1.9%,.,7.1%,.
O=S(=O)(c1ccccc1Br)N1CCN(c2nc(-c3ccccc3)nc3ccccc23)CC1,.,4.3%,.,10.7%,.
CC(C)C[C@H](NC(=O)[C@@H]1CCCN1C(=O)[C@H](Cc1ccccc1)NC(=O)[C@H](C)NC(=O)[C@H](CCC(=O)O)NC(=O)[C@H](C)NC(=O)[C@H](CO)NC(=O)[C@H](CCC(=O)O)NC(=O)[C@H](CC(=O)O)NC(=O)[C@H](CCC(=O)O)NC(=O)[C@H](C)NC(=O)CNC(=O)[C@H](CC(N)=O)NC(=O)[C@@H]1CCCN1C(=O)[C@H](Cc1ccc(O)cc1)NC(=O)[C@@H](NC(=O)[C@H](CCCCN)NC(=O)[C@@H](NC(=O)[C@@H]1CCCN1C(=O)[C@@H](N)CCCNC(=N)N)C(C)C)C(C)C)C(=O)N[C@@H](CCC(=O)O)C(=O)N[C@@H](Cc1ccccc1)C(=O)O,1.5,.,.,.,.
Cc1ccc(SC(CC(=O)c2ccc(C)cc2)C(=O)O)cc1 (stereo not given),15.3,-4.4%,9.8%,39.8µM*,0.5%
COc1cc2c(cc1OC)C(CCc1ccccc1)=NCC2,2.0,369.2%,-9.8%,89.1µM*,4.4%
CCOC(=O)CSc1nsc(SCC(=O)OCC)c1C#N,6.8,-6.7%,2.4%,1.1%,1.4%
CC1OC(Nc2cccc3ccccc23)C(O)C(O)C1O (stereo not given),-27.3,393.9%,22.4µM*,72.9%,0.1%
CC(=O)NC(C)c1cc(Cl)c2cccnc2c1O (stereo not given),.,-2.3%,.,13.1%,.
COc1cc(C(=O)NNC(=O)/C=C/c2ccco2)cc(OC)c1OC,.,-5.4%,-15.7%,56.2µM*,.
Oc1[nH]c2ccccc2c1N=Nc1ccc(F)cc1,-0.8,-3.5%,?,-2.9%,3.5%
COc1ccc(NC(=O)C(c2ccccn2)N(C(C)=O)c2ccc(C)cc2)cc1 (stereo not given),2.2,-8.9%,-5.8%,-15.6%,0.9%
CC(=O)O[C@H]1CC(C)(C)C(=C=C/C(C)=C/C=C/C(C)=C/C=C/C=C(C)/C=C/C=C(\C)C(=O)C[C@@]23O[C@]2(C)C[C@@H](O)CC3(C)C)[C@](C)(O)C1,-0.3,-10.0%,-26.9%,35.5µM*,-2.9%
COc1ccc(OCCOC(=O)CN2C(=O)NC3(CCCC3)C2=O)cc1,.,-1.9%,7.9%,-4.4%,.
COc1ccccc1-c1cc(C(F)(F)F)nc(S(=O)(=O)CCCC(=O)NC(C)C)n1,4.7,18.3%,-18.8%,17.8µM*,-2.5%
CC(=O)Oc1ccc(N2C(=O)C3C(C2=O)C(C(=O)c2ccc(Cl)cc2)N2CCCC32)cc1 (stereo not given),-0.2,13.3%[57.1 µM],22.4µM*,-66.3%,6.0%
CCCCCCCCN1[C@@H](CC(=O)O)c2ccc(/C=C/C(=O)O)cc2S1(=O)=O,.,-1.2%,.,4.7%,.
COC(=O)c1nn(-c2ccc(OC)cc2)c(=O)cc1NN,-42.6*,3.3%[57.1 µM],-21.3%,11.3%[57.1 µM],-2.1%
Cc1c(CC(=O)N2CCN(C(=O)C3COc4ccccc4O3)CC2)c(=O)oc2cc(O)c(Cl)cc12 (stereo not given),0.3,939.2%,-19.9%,31.6µM*,8.0%
COc1ccc(/C=C/C(=O)NCCc2ccc(S(N)(=O)=O)cc2)cc1,3.1,1.0%,-21.2%,8.1%,1.9%
O=C1[C@@H]2C(c3cccnc3)=NO[C@@H]2C(=O)N1c1ccc(Br)cc1,0.3,6.1%[57.1 µM],?,28.2µM*,-5.1%
SMILES,Coupling enz,TrxR1 substrate,USP1 inh,rTrxR1 inhibitor,GALK inhibitor
Nc1c(Br)cc(Br)c2cccnc12,.,2.8%,.,?,.
CCN1CC=C2C(C#N)=C(N)C(C#N)(C#N)[C@H](c3cccc(OC)c3OC)[C@H]2C1,-3.3,29.6%,31.6µM*,-14.6%,-3.2%
Cc1ccc(C(=O)c2coc3c2C(=O)C(=O)c2ccccc2-3)cc1,-78.9*,-3.3%,-17.9%,8.0%,1.3%
CC1=C(/C=C/C(C)=C/C=C/C(C)=C\C(=O)O)C(C)(C)CCC1,6.7,3.0%[57.1 µM],7.6%,35.5µM*,.
O=[N+]([O-])c1cc(-c2ccc(C(=S)N3CCOCC3)o2)ccc1Cl,-32.3*,-4.5%,?,13.1%,-1.9%
CN1CCN(C(c2ccc(F)cc2)c2ccc3cccnc3c2O)CC1 (stereo not given),.,0.5%,-21.0%,22.8%,.
CCn1c(O)c(C#N)c(C)cc1=O,-25.8,3.8%[57.1 µM],?,16.6%[57.1 µM],.
COc1ccc(C2=CC3=C(Br)C(=O)C(C)(OC(=O)c4cnc5ccccc5n4)C(=O)C3=CO2)cc1 (stereo not given),1.8,.,.,.,.
O=C(O)CCc1ccc(-c2cccs2)n1-c1ccc(C(=O)O)cc1,13.2,5.7%,?,70.8µM*,-0.2%
CCC(C)Sc1cc(C)c(C#N)c2nc3ccccc3n12 (stereo not given),16.8,-7.0%,-20.2%,3.9%[57.1 µM],-1.8%
O=C(NC(=S)Nc1ccc(N2CCOCC2)cc1)c1cccc(Cl)c1Cl,1.1,1.5%,-23.8%,?,2.5%

# Source: PubChem
